TEAD-YAP block: TEAD-YAP interaction inhibition, primary screen, TEAD-YAP interaction inhibitor project, luminescence, HEK-TIYL cells. TEAD-Gal4/YAP UAS-luciferase luminescence. inhibition, % at 9.12 µM. actives 1.4% (n = 640,000); in the data active = inhibition above about 32%;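 note: 0% = median of test compound wells and 100% = reference inhibitor wells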
MITF inh: MITF inhibitors, primary screen, biochemical, AlphaScreen, human; AlphaScreen MITF homodimerization, bead proximity signal; actives 0.91% (n = 650,000); Microphthalmia-associated transcription factor (Homo sapiens), O75030; inhibition, % at 2.6 µM; in the data active = inhibition above about 50%;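 note: 0% = vehicle wells with protein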
Target sequence (O75030 whole entry, looked up): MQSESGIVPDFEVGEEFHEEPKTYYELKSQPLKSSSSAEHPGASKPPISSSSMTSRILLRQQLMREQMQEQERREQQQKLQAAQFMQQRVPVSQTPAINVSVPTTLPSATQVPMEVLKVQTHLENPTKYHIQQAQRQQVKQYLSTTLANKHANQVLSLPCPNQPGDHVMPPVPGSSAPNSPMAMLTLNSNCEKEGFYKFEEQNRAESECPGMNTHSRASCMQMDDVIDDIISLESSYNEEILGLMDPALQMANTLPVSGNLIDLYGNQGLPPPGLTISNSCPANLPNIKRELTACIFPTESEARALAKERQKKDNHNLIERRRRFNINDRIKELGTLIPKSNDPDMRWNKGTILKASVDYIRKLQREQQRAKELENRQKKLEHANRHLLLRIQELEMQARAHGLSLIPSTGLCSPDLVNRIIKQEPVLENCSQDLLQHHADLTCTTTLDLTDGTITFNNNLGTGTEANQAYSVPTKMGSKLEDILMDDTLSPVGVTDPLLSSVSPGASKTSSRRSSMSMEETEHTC
GPR151 ag: activators of human GPR151, primary screen, cell-based, PathHunter beta-arrestin, luminescence | G-protein coupled receptor 151 (Homo sapiens), Q8TDV0 | PathHunter beta-arrestin GPR151 cells | activation, % at 11.2 µM | actives 1% (n = 650,000) | AID 1508602, 2020; in the data active = activation above about 4.9%;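 note: 0% = median of compound wells and 100% = cells with positive control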
FBW7 activator: FBW7 E3 ligase activators, primary screen, biochemical, AlphaScreen, human; F-box/WD repeat-containing protein 7 (Homo sapiens), Q969H0; AlphaScreen FBW7–phospho-cyclin E peptide binding, activator screen; normalized activity (activation), % at 26.1 µM; actives 0.13% (n = 650,000); AID 1259310, 2017; in the data active = normalized activity above about 1.9%;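 note: purified mutant Fbw7 with reduced substrate affinity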
MITF inh conf: MITF inhibitors, retest of hits, confirmation, biochemical, AlphaScreen, triplicate; shares compounds with MITF inh; AlphaScreen MITF homodimerization, biotin/His-MITF beads; inhibition, % at 2.6 µM; actives 16% (n = 4,700);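 active = inhibition above a cutoff derived from the DMSO control wells, cut at about 28% in these data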;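 note: 0% = MITF dimer wells with DMSO only; inhibitors lower the bead chemiluminescence by keeping MITF from dimerizing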
AlphaScreen DR: AlphaScreen optical interference compounds, dose response, counter-screen, biochemical, HTS; shares compounds with MITF inh; AlphaScreen optical interference counterscreen, cell-free; IC50, µM; actives 6% (n = 480); AID 1259373, 2018; call rule not given here
AS interf ctr: AlphaScreen optical interference compounds, counter-screen for MITF inhibitor project, biochemical, triplicate; shares compounds with MITF inh; LysRS AlphaScreen counterscreen, signal interference; inhibition, % at 2.6 µM; actives 7.6% (n = 4,700); AID 1259376, 2018;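 active = inhibition above a cutoff derived from the DMSO control wells, cut at about 30% in these data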
* = called active by the depositor. Only some compounds are listed: those with a hit (about 3.5% of all), similar ones and a draw of the others.

Screening Cc1ccc2[nH]c(=O)c3cc(C(=O)NCCCN4CCCC4=O)sc3c2c1 returned TEAD-YAP block -32, MITF inh 6, GPR151 ag -1 and FBW7 activator 0.
Screening CCOc1ccc(CN2CCN(Cc3ccc(OCC)cc3)CC2)cc1 returned TEAD-YAP block 9, MITF inh 51*, GPR151 ag 1, FBW7 activator 0, MITF inh conf -1 and AS interf ctr -4.
For CC(C)C(=O)NCC1CCC2(CCN(Cc3ccc4cccnc4c3)CC2)O1 (stereo not drawn) the results were TEAD-YAP block 0, MITF inh 5, GPR151 ag 0 and FBW7 activator 0.
`COc1ccc(NC(=O)CCC(=O)OCC(=O)c2ccc(Cl)c(Cl)c2)cc1` gave TEAD-YAP block 13, MITF inh 62*, GPR151 ag 1, FBW7 activator 0, MITF inh conf 14 and AS interf ctr 16.
Screening COc1ccc(CN2CCN(S(=O)(=O)c3ccc([N+](=O)[O-])cc3)CC2)cc1OCc1ccccc1 returned TEAD-YAP block 30, MITF inh 52*, GPR151 ag 1, FBW7 activator 0, MITF inh conf 14 and AS interf ctr 23.
O=[N+]([O-])c1ccc(S(=O)(=O)N2CCN(Cc3ccccc3Br)CC2)cc1 was read as TEAD-YAP block -7, MITF inh 80*, GPR151 ag 0, FBW7 activator 0, MITF inh conf 12 and AS interf ctr 9.
Cc1ccc(CN2CCNC(=O)C2CC(=O)N2CCc3c(Cl)cccc3C2)o1 (stereo not drawn) was read as TEAD-YAP block 1, MITF inh 15, GPR151 ag 0 and FBW7 activator 0.
`CNc1oc(-c2ccco2)nc1S(=O)(=O)c1ccc(Br)cc1` gave TEAD-YAP block -4, MITF inh 74*, GPR151 ag 1, FBW7 activator 0, MITF inh conf 6 and AS interf ctr 11.
`O=C(c1cccnc1)N1CCN(Cc2ccccc2[N+](=O)[O-])CC1` gave TEAD-YAP block 5, MITF inh 82*, GPR151 ag -1, FBW7 activator 0, MITF inh conf -2 and AS interf ctr -3.
Cc1ccc2nc(Nc3ccc(F)cc3F)c3nncn3c2c1 was read as TEAD-YAP block -4, MITF inh -7, GPR151 ag 3 and FBW7 activator 0.
CCOc1ccccc1-n1cc2c(c1-c1ccccc1)c(=O)n(C)c(=O)n2C was read as TEAD-YAP block -3, MITF inh 18, GPR151 ag 0 and FBW7 activator 0.
COc1cc(OC)c(OC)cc1CN1CCN(Cc2ccccc2[N+](=O)[O-])CC1 was read as TEAD-YAP block 10, MITF inh 72*, GPR151 ag 0, FBW7 activator 0, MITF inh conf -2 and AS interf ctr 15.
`O=C(c1ccccc1)c1cccn1CC(=O)N1CCCCCC1` gave TEAD-YAP block 3, MITF inh 63*, GPR151 ag 1, FBW7 activator 0, MITF inh conf 10 and AS interf ctr 10.
`CCOC(=O)c1c(-c2ccc(C)c(C)c2)csc1N` gave TEAD-YAP block -4, MITF inh 9, GPR151 ag -1 and FBW7 activator 0.
CC1=NN(c2ccc(C)cc2)C(=O)/C1=C\c1ccc(-c2ccc(S(N)(=O)=O)cc2)o1 was read as TEAD-YAP block 12, MITF inh 3, GPR151 ag 2 and FBW7 activator 0.
CCN1C(=O)NC(c2ccc([N+](=O)[O-])cc2)C(C(=O)OCCc2ccccc2)=C1C (stereo not drawn) was read as TEAD-YAP block -10, MITF inh 76*, GPR151 ag -1, FBW7 activator 1, MITF inh conf 2 and AS interf ctr 22.
CC1CCCCN1C(=O)CN1CCN(c2ncccn2)CC1 (stereo not drawn) was read as TEAD-YAP block -9, MITF inh 54*, GPR151 ag 0, FBW7 activator 0, MITF inh conf 3 and AS interf ctr 11.
`Cc1c(NC(=O)c2ccc3ccccc3c2)c(=O)n(-c2ccccc2)n1C` gave TEAD-YAP block 6, MITF inh 9, GPR151 ag -1 and FBW7 activator 0.
COc1ccccc1N1CCN(C2CCN(Cc3cccc(F)c3)CC2)CC1 was read as TEAD-YAP block 2, MITF inh 62*, GPR151 ag 0, FBW7 activator 0, MITF inh conf 0 and AS interf ctr 0.
For COc1ccc(-n2ncc3c(N4CCN(c5cccc(OC)c5)CC4)ncnc32)cc1 the results were TEAD-YAP block 3, MITF inh 18, GPR151 ag 0 and FBW7 activator 1.
NC(=O)c1ccccc1Nc1cc(NC(=O)Cc2ccc(F)c(F)c2)ncc1F was read as TEAD-YAP block 15, MITF inh -4, GPR151 ag 1 and FBW7 activator 0.
C/C(=N/NC(=O)c1cc(O)cc(O)c1)c1ccco1 was read as TEAD-YAP block 0, MITF inh 5, GPR151 ag -1 and FBW7 activator 0.
O=c1[nH]c2ccccc2n1CN1CCc2ccccc2C1 was read as TEAD-YAP block -1, MITF inh 51*, GPR151 ag 1, FBW7 activator 0, MITF inh conf 11 and AS interf ctr 13.
`O=C(NCc1ccccn1)C1CCN(S(=O)(=O)N2CCC3(CC2)OCCO3)CC1` gave TEAD-YAP block 1, MITF inh 52*, GPR151 ag 1, FBW7 activator 0, MITF inh conf 17 and AS interf ctr 14.
For COc1ccc2oc(=O)c(-c3csc(-c4ccc(N(C)C)cc4)n3)cc2c1 the results were TEAD-YAP block -11, MITF inh 3, GPR151 ag 1 and FBW7 activator 0.
N#C/C(=C\C=C\c1ccco1)C(N)=S was read as TEAD-YAP block 0, MITF inh 65*, GPR151 ag -1, FBW7 activator -1, MITF inh conf 60* and AS interf ctr 87*.
For CCOc1ccc(NCC(=O)Nc2ccc(F)cc2)cc1 the results were TEAD-YAP block -27, MITF inh 68*, GPR151 ag 0, FBW7 activator 0, MITF inh conf 5 and AS interf ctr 1.
`CCn1nc(-c2ccc(Cl)c(Cl)c2)nc2c(=O)n(C)c(=O)nc1-2` gave TEAD-YAP block -40, MITF inh 3, GPR151 ag -9 and FBW7 activator 0.
